Screens deposited in PubChem by National Center for Advancing Translational Sciences (NCATS).
Shown are actives, neighbours in structure and some others; about 9.3% of the full set was active somewhere.
FLuc modulator – qHTS profiling assay for firefly luciferase inhibitor/activator using purifed enzyme and Km concentrations of substrates (counterscreen for miR-21 project). Luciferin 4-monooxygenase (Photinus pyralis), P08659. purified FLuc, Km substrates, luminescence inhibition. Potency, µM (doses to about 57.5 µM), for inactives: at the top dose activity change, negative = inhibition, actives largely listed as inhibitors. 6.9% of 360,000 active. AID 588342, 2011;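 note: plate controls were vehicle for no effect and reference inhibitor for full effect; nearly all actives have a fitted effect of over 55% in size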
Target sequence (P08659 whole entry, looked up): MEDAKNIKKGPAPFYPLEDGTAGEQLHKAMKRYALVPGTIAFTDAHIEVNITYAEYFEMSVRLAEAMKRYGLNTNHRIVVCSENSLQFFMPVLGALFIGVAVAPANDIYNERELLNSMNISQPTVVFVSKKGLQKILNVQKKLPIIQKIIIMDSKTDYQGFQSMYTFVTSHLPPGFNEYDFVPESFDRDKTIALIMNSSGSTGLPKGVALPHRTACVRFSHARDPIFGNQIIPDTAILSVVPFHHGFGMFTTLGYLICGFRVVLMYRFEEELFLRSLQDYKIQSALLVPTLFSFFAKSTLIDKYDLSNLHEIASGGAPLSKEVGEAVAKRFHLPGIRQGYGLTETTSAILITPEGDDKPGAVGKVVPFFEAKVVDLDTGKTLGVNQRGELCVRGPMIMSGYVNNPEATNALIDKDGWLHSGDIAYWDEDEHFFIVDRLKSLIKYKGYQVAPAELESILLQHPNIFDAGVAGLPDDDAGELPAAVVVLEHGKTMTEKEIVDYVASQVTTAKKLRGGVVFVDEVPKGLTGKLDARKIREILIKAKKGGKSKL
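Biochemical qHTS of compounds, final roughly 60 µM downward over six points, against 10 nM purified firefly luciferase using Km concentrations of substrates (10 uM D-luciferin, 10 uM ATP) in Tris acetate pH 7.5 buffer; luminescence output.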
ELG1 repair inh – qHTS screen for small molecules that inhibit ELG1-dependent DNA repair in human embryonic kidney (HEK293T) cells expressing luciferase-tagged ELG1. HEK293T ELG1-luciferase reporter, luminescence, 16 h; DNA damage induced by 5-fluorouridine. Potency, µM (titrated, usually from 46.1 µM), without a hit: top-dose activity change, negative = inhibition, most hits filed as inhibitors. 2.3% of 330,000 active. AID 504467, 2011; note: % is set by controls: 0 for no effect and ±100 for the full control effect; nearly all actives have a fitted effect of over 55% in size
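Quantitative HTS, concentration-response format. 2,000 cells/well co-treated with 5-fluorouridine and compound, 16 hr in 5% CO2 at 37 °C; ONE-Glo luminescence read after 30 min.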
ELG1 genotox – qHTS screen for small molecules that induce genotoxicity in human embryonic kidney (HEK293T) cells expressing luciferase-tagged ELG1 | Potency, µM (top dose mostly 46 µM), inactives show top-dose activity change, positive = activation, usual class: activators | HEK293T ELG1-luciferase reporter, luminescence, 16 h | AID 504466, 2011 | 1.3% of 330,000 active; note: % of control where 0% means no effect; nearly all actives have a fitted effect of over 60% in size
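16 hr compound incubation (37 °C, 5% CO2) of HEK293T cells carrying luciferase-tagged ELG1; luciferase then measured by ONE-Glo luminescence after 30 min at RT.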
NPC1 promoter act – qHTS Assay for NPC1 Promoter Activators; Huh7 NPC1 promoter luciferase reporter, 24 h; Potency, µM (titrated, usually from 9.22 µM), inactives show top-dose activation, hits mostly activators; 2.4% of 320,000 active; AID 485313, 2010; note: % of control where 0% means no effect; nearly all actives have a fitted effect of over 60% in size
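In 1536-well qHTS, Huh7 cells harboring an NPC1 promoter–luciferase construct received compound for 24 h; activation was quantified by luminescence following luciferase reagent addition.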
SMN2 splice up – qHTS Assay for Enhancers of SMN2 Splice Variant Expression. HEK293 SMN2-luciferase splicing reporter, luminescence, 30-36 h. 2.8% of 210,000 active. Potency, µM (highest dose often 46.1 µM), without a hit: at the highest dose activity change, positive = activation, hits mostly activators; note: % of control where 0% means no effect; nearly all actives have a fitted effect of over 55% in size
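HEK293 cells carry an SMN2 […]–luciferase reporter in which exon 7 inclusion puts luciferase in frame. Cells were plated 10-12 h before compound addition, then incubated 30-36 h at 37C. ONE-Glo luminescence was read; sodium butyrate at 4.5 mM final served as control.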
Rab9 prom act – qHTS Assay for Rab9 Promoter Activators | 2.8% of 320,000 active | Huh7 Rab9 promoter-luciferase reporter, luminescence, 24 h | Potency, µM (top dose mostly 9.22 µM), inactives show top-dose activation, negative = inhibition, hits mostly activators; note: % of control where 0% means no effect; nearly all actives have a fitted effect of over 60% in size
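Promoter activation is measured as luciferase luminescence in Huh7 cells stably transfected with a Rab9 promoter–luciferase construct, following 24 h compound exposure at 37 °C and 10 min reagent incubation at ambient temperature.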
ELG1 FLuc counter – qHTS screen for small molecules that inhibit ELG1-dependent DNA repair: Hit Confirmation in Cell-Based Luciferin Assay; shares compounds with ELG1 repair inh; cell-free firefly luciferase luminescence counter-screen, ViewLux; Potency, µM (series often up to 46.1 µM), inactives show top-dose activity change, negative = inhibition, actives largely listed as inhibitors; 3% of 350 active; note: % is set by controls: 0 for no effect and ±100 for the full control effect
ELG1 Luc conf – HTS assay for small molecules that inhibit ELG1-dependent DNA repair in human embryonic kidney (HEK293T) cells expressing luciferase-tagged ELG1: Hit Confirmation | shares compounds with ELG1 repair inh | HEK293T ELG1-luciferase levels, luminescence; cells co-treated with 5-fluorouridine | Potency, µM (highest dose often 46.1 µM), for inactives: top-dose activity change, negative = inhibition, actives largely listed as inhibitors | 68% of 670 active; note: % is set by controls: 0 for no effect and ±100 for the full control effect; nearly all actives have a fitted effect of over 55% in size
ELG1 MMS Luc – inhibits ELG1-dependent repair under MMS stimulation in HEK293T cells; shares compounds with ELG1 repair inh; HEK293T luciferase-tagged ELG1 level, MMS stimulated; Potency, µM (top dose mostly 46.1 µM), for the others: top-dose activity change, negative = inhibition, usual class: inhibitors; 53% of 670 active; note: % is set by controls: 0 for no effect and ±100 for the full control effect; nearly all actives have a fitted effect of over 60% in size
ELG1 5-FU – qHTS screen for small molecules that inhibit ELG1-dependent DNA repair: Hit Confirmation with 5FU Viability | cell viability with 5-FU, ELG1-dependent repair | shares compounds with ELG1 repair inh | Potency, µM (titrated, usually from 46.1 µM), for the others: at the highest dose activity change, negative = viability loss, hits mostly cytotoxic | AID 624250, 2012 | 670 tested, under 10 active;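 note: ELG1-luc HEK293T cells cotreated with 5-fluorouridine at 10 µM final; viability measured 16 h after compound addition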
ELG1 MMS cell – qHTS screen for small molecules that inhibit ELG1-dependent DNA repair: Hit Confirmation with MMS Viability | shares compounds with ELG1 repair inh | Cell viability with MMS, ELG1-dependent DNA repair | Potency, µM (highest dose often 46.1 µM), inactives show top-dose activity change, negative = viability loss, actives largely listed as cytotoxic | 33% of 670 active | AID 624251, 2012;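 note: ELG1-luc HEK293T cells co-treated with 10 µM MMS; viability read 16 h after compound addition; % is set by controls: 0 for no effect and ±100 for the full control effect; nearly all actives have a fitted effect of over 60% in size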
Cell viab unstim – qHTS screen for small molecules that inhibit ELG1-dependent DNA repair: Hit Confirmation with Unstimulated Viability Assay; AID 624252, 2012; shares compounds with ELG1 repair inh; cell viability counter-screen, unstimulated, luminescence; Potency, µM (highest dose often 45.9 µM), for the others: at the top dose activity change, negative = loss of viability, actives largely listed as cytotoxic; 8% of 900 active;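 note: compound exposure lasted 16 hours before reading; % is set by controls: 0 for no effect and ±100 for the full control effect; nearly all actives have a fitted effect of over 55% in size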
FLuc enzyme – qHTS screen for small molecules that inhibit ELG1-dependent DNA repair: Hit Confirmation in Biochemical Luciferin Assay | shares compounds with ELG1 repair inh | purified firefly luciferase, luminescence counter-screen | Potency, µM (series often up to 57.5 µM), inactives show at the top dose activity, negative = inhibition, usual class: inhibitors | 10% of 350 active; note: % is set by controls: 0 for no effect and ±100 for the full control effect
* hit, by the source's call; u = inconclusive; x = not tested or not shown; [ ] = another dose, or the depositor's remark. Calls come from the whole dose curve; as a rule, active = well fitted curve in the direction sought with a large enough effect; inconclusive = small, poorly fitted or top-dose-only effect, or another doubt; inactive = no such curve, though single readings can be large; an effect the other way counts as inactive or inconclusive. Potency is the fitted concentration of half-maximal effect.

SMILES	FLuc modulator	ELG1 repair inh	ELG1 genotox	NPC1 promoter act	SMN2 splice up	Rab9 prom act	ELG1 Luc conf	ELG1 MMS Luc	ELG1 5-FU	ELG1 MMS cell	Cell viab unstim	others
Cc1ccccc1OCc1nc2ccccc2c(=O)n1/N=C/c1cn[nH]c1-c1ccccc1	-11%	4.6µM*	-10%	-4%	-33%	1%	7.1µM*	14µM*	u	u	u	ELG1 FLuc counter=-7%;FLuc enzyme=-18%
Cc1ccc(CNc2nc(-c3cccnc3)nc3ccccc23)cc1	-7%	u	0%	1%	x	0%	x	x	x	x	x
Cc1cccc(NC(=O)C2CCN(c3ncnc4c3nc3n4CCCCC3)CC2)n1	-2%	1.8µM*	-3%[9.26 µM]	-6%	x	5%	5µM*	u	u	-11%	u	ELG1 FLuc counter=5%;FLuc enzyme=-5%
CSc1sccc1/C=N/O	5%	0%	-5%	-1%	x	1%	x	x	x	x	x
O=C(CC1N=C2c3ccccc3N=C(SCC(=O)Nc3ccccc3F)N2C1=O)NCc1cccs1 (stereo unspecified)	-6%	x	x	x	6%	x	x	x	x	x	x
COc1ccc(C(=O)N/N=C/c2cc(Br)ccc2O)cc1OC	-16%	2.1µM*	u	-33%	x	-43%	4µM*	13µM*	19%	16µM*	-13%
Cn1cccc1C(=O)OCC(=O)Nc1ccc2c(c1)OCCO2	x	u	1µM*	x	x	x	x	x	x	x	u	ELG1 FLuc counter=3%;FLuc enzyme=2.1µM*
COc1nc(Nc2nc3ccccc3c(=O)[nH]2)nc2ccc(C)cc12	-2%	4.6µM*	-8%	-34%	x	-30%	2.2µM*	3.1µM*	u	7%	-5%
COc1ccc(-c2nnc(SC(C)C(=O)Nc3cccc(Cl)c3)o2)cc1 (stereo unspecified)	-18%	u	21µM*	u	16µM*	4µM*	x	x	x	x	1%
Cc1ccc2cc(CN(CC3CCCO3)C(=S)Nc3ccccc3)c(=O)[nH]c2c1C (stereo unspecified)	3%	4.6µM*	-10%	-25%	u	-15%	4µM*	u	u	0%	u
Cc1ccc([N+](=O)[O-])cc1Nc1nc(N2CCOCC2)nc(N2CCOCC2)n1	-6%	16µM*	-10%	-4%	-16%	-4%	8.9µM*	u	u	u	u	ELG1 FLuc counter=62%;FLuc enzyme=-6%
Cc1ccc(C(C)C)cc1OCCCCN1CCCC1	-1%	6%	-8%	2%	6%	-3%	x	x	x	x	x
CCOc1ccc(Nc2oc(-c3ccc(Cl)cc3)nc2C#N)cc1	u	u	u	25%	u	2%	x	x	x	x	x
CCOC(=O)c1ncn2c1[C@@H]1CCNC1C(=O)c1cc(OC)ccc1-2 (stereo partly specified)	3%	7%	14%	1%	x	-1%	x	x	x	x	x
CCOCCc1nnc(NC(=O)C(=O)c2cc(C)n(-c3cccc(Cl)c3)c2C)s1	2%	x	x	x	x	x	x	x	x	x	x
COc1cccc(C2c3c(-c4ccccc4)n[nH]c3C(=O)N2c2ccc(C(=O)O)cc2)c1 (stereo unspecified)	-13%	-5%	1%	-3%	-12%	-4%	x	x	x	x	x
O=C(/C=C/c1cccs1)N1CCCC1	-4%	u	6%	0%	x	26%	x	x	x	x	x
Cc1c([N+](=O)[O-])c(C(=O)N2CCCC2)nn1C	-2%	-4%	2%	-3%	10%	2%	x	x	x	x	x
Cc1ccccc1NC(=O)Cn1c(=O)n(Cc2ccccc2)c(=O)c2sc3ccccc3c21	0%	x	x	x	4%	x	x	x	x	x	x
COc1cnc(-c2cccc(C(F)(F)F)c2)nc1OC	-10%	-9%	3%	-2%	3%	15%	x	x	x	x	x
Cc1nc2ccccn2c1C(=O)/C=C/c1cccc([N+](=O)[O-])c1	-5%	u	-27%	-28%	-69%	-43%	x	x	x	x	x
COCc1cc(C)nc2sc3c(=O)n(-c4ccccc4C(F)(F)F)nnc3c12	0%	x	x	x	x	x	x	x	x	x	x
